The text below walks through data of the supplement of paper PMC7393113.

The test system of the experiment is iBMDM (immortalised mouse bone-marrow-derived macrophages), LPS-stimulated. Put plainly: mitochondrial superoxide (MitoSOX fluorescence) fold increase over unstimulated control; higher = more LPS-induced mitochondrial ROS (less inhibition). To be noted: inhibitor concentration: 500 nM, LPS: 100 ng/ml. Put shortly: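 Mitochondrial superoxide values are mean fold induction compared with untreated macrophages. Triplicate wells of immortalised mouse bone-marrow-derived macrophages in phenol-red-free 1% FCS/DMEM received kinase inhibitors (500 nM) for 30 min, then 1 μM MitoSox for 10 min, then LPS (100 ng/ml). Fluorescence (510/580 nm) was taken every 60 min for 4 h.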

Where a name gives a salt, the structure may show the parent alone. ± gives the standard deviation of the averaged measurements.

In the case of `CC(C)CC(=O)Nc1n[nH]c2c1CN(C(=O)C1CCN(C)CC1)C2(C)C`, the mitochondrial superoxide runs as follows: (time after LPS: 1 h) 1.08 ± 0.049; (time after LPS: 2 h) 1.13 ± 0.04; (time after LPS: 4 h) 1.27 ± 0.079.

For the compound `O=c1c(-c2ccc(O)cc2)coc2cc(O)cc(O)c12` [Genistein], the mitochondrial superoxide is, setting by setting: (time after LPS: 1 h) 1.22 ± 0.079; (time after LPS: 2 h) 1.29 ± 0.058; (time after LPS: 4 h) 1.36 ± 0.15.

Take `COc1ccc(-c2ccc3c(N4CCOCC4)nc(N4C[C@@H](C)O[C@@H](C)C4)nc3n2)cc1CO`: the mitochondrial superoxide turned out to be 1.29 ± 0.041 (time after LPS: 1 h), 1.24 ± 0.037 (time after LPS: 2 h) and 1.32 ± 0.068 (time after LPS: 4 h).

In the case of `CC(C)CCN1c2nc(Nc3cc(F)c(O)c(F)c3)ncc2N(C)C(=O)C1C` (centres undefined), the mitochondrial superoxide by setting is: (time after LPS: 1 h) 1.14 ± 0.036; (time after LPS: 2 h) 1.21 ± 0.047; (time after LPS: 4 h) 1.321 ± 0.0097.

As to `COc1cc2ncnc(Nc3ccc(O)c(Br)c3)c2cc1OC`, the mitochondrial superoxide was 1.04 ± 0.047 (time after LPS: 1 h), 1.04 ± 0.082 (time after LPS: 2 h) and 1.07 ± 0.12 (time after LPS: 4 h).

With `CNCc1ccc(-c2cc(-c3nc(-c4ccc(S(=O)(=O)C(C)C)cc4)cnc3N)on2)cc1`, the mitochondrial superoxide is, setting by setting: (time after LPS: 1 h) 1.12 ± 0.068; (time after LPS: 2 h) 1.24 ± 0.057; (time after LPS: 4 h) 1.26 ± 0.018.

Take `COc1cc2ncnc(Oc3cccc(NC(=O)Nc4cc(C(C)(C)C(F)(F)F)on4)c3)c2cc1OC`: the mitochondrial superoxide by setting is: (time after LPS: 1 h) 1.36 ± 0.027; (time after LPS: 2 h) 1.562 ± 0.0063; (time after LPS: 4 h) 1.59 ± 0.025.

For `COc1cc2nccc(Oc3ccc(NC(=O)NC4CC4)c(Cl)c3)c2cc1C(N)=O` [Lenvatinib (E7080)], the mitochondrial superoxide turned out to be 1.45 ± 0.042 (time after LPS: 1 h), 1.71 ± 0.053 (time after LPS: 2 h) and 1.73 ± 0.15 (time after LPS: 4 h).

For `Cn1cnc(-c2cc3nccc(Oc4ccc(NC(=S)NC(=O)Cc5ccccc5)cc4F)c3s2)c1`, the mitochondrial superoxide runs as follows: (time after LPS: 1 h) 1.06 ± 0.021; (time after LPS: 2 h) 1.14 ± 0.057; (time after LPS: 4 h) 1.26 ± 0.059.

As to `COc1ccc(-c2ccc3c(N4CCOC[C@@H]4C)nc(N4CCOC[C@@H]4C)nc3n2)cc1CO`, the mitochondrial superoxide was 1.14 ± 0.024 (time after LPS: 1 h), 1.19 ± 0.031 (time after LPS: 2 h) and 1.25 ± 0.025 (time after LPS: 4 h).

Take `COc1cc(N2CCC(N)CC2)ccc1Nc1ncc(Cl)c(-c2c[nH]c3ccccc23)n1`: the mitochondrial superoxide came to 1.21 ± 0.018 (time after LPS: 1 h), 1.27 ± 0.025 (time after LPS: 2 h) and 1.36 ± 0.057 (time after LPS: 4 h).

As to `COc1cc2nccc(Oc3ccc(NC(=O)Nc4cc(C)on4)c(Cl)c3)c2cc1OC` [Tivozanib (AV-951)], the mitochondrial superoxide by setting is: (time after LPS: 1 h) 1.14 ± 0.031; (time after LPS: 2 h) 1.17 ± 0.037; (time after LPS: 4 h) 1.24 ± 0.024.

For the compound `CCN1C(=CC(C)=O)Sc2ccc(OC)cc21`, the mitochondrial superoxide (time after LPS: 1 h) is 1.417 ± 0.014, the mitochondrial superoxide (time after LPS: 2 h) was determined as 1.44 ± 0.089 and the mitochondrial superoxide (time after LPS: 4 h) is 1.63 ± 0.1.

As to `Cc1cc(Nc2cc(N3CCN(C)CC3)nc(/C=C/c3ccccc3)n2)n[nH]1`, the mitochondrial superoxide by setting is: (time after LPS: 1 h) 1.19 ± 0.044; (time after LPS: 2 h) 1.21 ± 0.011; (time after LPS: 4 h) 1.32 ± 0.03.

On to `COc1cc2c(Oc3ccc(NC(=O)C4(C(=O)Nc5ccc(F)cc5)CC4)cc3F)ccnc2cc1OCCCN1CCOCC1`, for which the mitochondrial superoxide reads like this: (time after LPS: 1 h) 1.25 ± 0.022; (time after LPS: 2 h) 1.35 ± 0.034; (time after LPS: 4 h) 1.48 ± 0.03.

Regarding `O=c1c(O)c(-c2ccc(O)c(O)c2)oc2cc(O)cc(O)c12` [Quercetin], the mitochondrial superoxide worked out at 1.31 ± 0.046 (time after LPS: 1 h), 1.35 ± 0.071 (time after LPS: 2 h) and 1.43 ± 0.063 (time after LPS: 4 h).

As to `O=C1Nc2ccc(I)cc2C1=Cc1cc(Br)c(O)c(Br)c1`, the mitochondrial superoxide was 1.1 ± 0.039 (time after LPS: 1 h), 1.07 ± 0.074 (time after LPS: 2 h) and 1.09 ± 0.014 (time after LPS: 4 h).

Turning to `Oc1ccc(-c2nc(-c3ccc(F)cc3)c(-c3ccncc3)[nH]2)cc1`, the mitochondrial superoxide was found to be 1.32 ± 0.13 (time after LPS: 1 h), 1.41 ± 0.13 (time after LPS: 2 h) and 1.57 ± 0.12 (time after LPS: 4 h).

`Cc1cc(F)c(Nc2ncnc3cc(OCc4ccccc4)ccc23)cc1O`: the mitochondrial superoxide (time after LPS: 1 h) stood at 1.17 ± 0.075, the mitochondrial superoxide (time after LPS: 2 h) stood at 1.11 ± 0.018 and the mitochondrial superoxide (time after LPS: 4 h) turned out to be 1.2 ± 0.016.

In the case of `C[C@H](NC(=O)/C(C#N)=C/c1cccc(Br)n1)c1ccccc1`, the mitochondrial superoxide is, setting by setting: (time after LPS: 1 h) 1.21 ± 0.039; (time after LPS: 2 h) 1.368 ± 0.011; (time after LPS: 4 h) 1.5 ± 0.04.

Regarding `O=C(O)[C@]1(Cc2cccc(Nc3nccs3)n2)CC[C@@H](Oc2cccc(Cl)c2F)CC1`, the mitochondrial superoxide amounted to 1.22 ± 0.027 (time after LPS: 1 h), 1.39 ± 0.086 (time after LPS: 2 h) and 1.51 ± 0.044 (time after LPS: 4 h).

In turn, `Cc1ccc2nc(NCCN)c3ncc(C)n3c2c1` had a mitochondrial superoxide (time after LPS: 1 h) of 1.43 ± 0.036, a mitochondrial superoxide (time after LPS: 2 h) of 1.48 ± 0.027 and a mitochondrial superoxide (time after LPS: 4 h) of 1.63 ± 0.047.

Regarding `O=c1cc(N2CCOCC2)oc2c(-c3ccccc3)cccc12`, the mitochondrial superoxide was found to be 1.36 ± 0.075 (time after LPS: 1 h), 1.41 ± 0.086 (time after LPS: 2 h) and 1.52 ± 0.035 (time after LPS: 4 h).

For `COc1cc(Nc2ncc(F)c(Nc3ccc4c(n3)NC(=O)C(C)(C)O4)n2)cc(OC)c1OC` [R406 (free base)], the mitochondrial superoxide is, setting by setting: (time after LPS: 1 h) 1.23 ± 0.07; (time after LPS: 2 h) 1.32 ± 0.041; (time after LPS: 4 h) 1.29 ± 0.065.

In the case of `Cc1[nH]nc2ccc(-c3cncc(OC[C@@H](N)Cc4ccccc4)c3)cc12`, the mitochondrial superoxide is, setting by setting: (time after LPS: 1 h) 1.24 ± 0.1; (time after LPS: 2 h) 1.43 ± 0.11; (time after LPS: 4 h) 1.68 ± 0.098.

With `Cc1ccc(S(=O)(=O)Nc2nc3ccccc3nc2Nc2ccc3nsnc3c2)cc1`, the mitochondrial superoxide came to 1.4 ± 0.089 (time after LPS: 1 h), 1.48 ± 0.091 (time after LPS: 2 h) and 1.56 ± 0.041 (time after LPS: 4 h).

Turning to `Cc1ccc(C(=O)Nc2cccc(C(F)(F)F)c2)cc1Nc1nc(-c2cccnc2)nc2c1cnn2C`, the mitochondrial superoxide is 1.23 ± 0.037 (time after LPS: 1 h), 1.27 ± 0.013 (time after LPS: 2 h) and 1.38 ± 0.083 (time after LPS: 4 h).

As to `Cn1cc(C2=C(c3cn(CCCSC(=N)N)c4ccccc34)C(=O)NC2=O)c2ccccc21` [Ro 31-8220 Mesylate], the mitochondrial superoxide reads like this: (time after LPS: 1 h) 1.57 ± 0.051; (time after LPS: 2 h) 1.6 ± 0.0078; (time after LPS: 4 h) 1.79 ± 0.12.

`CCCS(=O)(=O)Nc1ccc(F)c(C(=O)c2c[nH]c3ncc(Cl)cc23)c1F` gave a mitochondrial superoxide (time after LPS: 1 h) of 1.24 ± 0.15, a mitochondrial superoxide (time after LPS: 2 h) of 1.26 ± 0.15 and a mitochondrial superoxide (time after LPS: 4 h) of 1.34 ± 0.21.

Turning to `O=C(NC1CCNCC1)c1n[nH]cc1NC(=O)c1c(Cl)cccc1Cl`, the mitochondrial superoxide stood at 1.13 ± 0.061 (time after LPS: 1 h), 1.15 ± 0.041 (time after LPS: 2 h) and 1.3 ± 0.018 (time after LPS: 4 h).

`COc1ccc(S(=O)(=O)N(C(C)=O)c2ccccc2/C=C/c2cc[n+]([O-])cc2)cc1` showed a mitochondrial superoxide (time after LPS: 1 h) of 1.15 ± 0.035, a mitochondrial superoxide (time after LPS: 2 h) of 1.17 ± 0.058 and a mitochondrial superoxide (time after LPS: 4 h) of 1.32 ± 0.05.

Consider `NCC(=O)Nc1ccc(-n2nc(C(F)(F)F)cc2-c2ccc3c(ccc4ccccc43)c2)cc1`, for which the mitochondrial superoxide is, setting by setting: (time after LPS: 1 h) 1.414 ± 0.012; (time after LPS: 2 h) 1.41 ± 0.031; (time after LPS: 4 h) 1.49 ± 0.087.

`CCN(CC)CCCCNc1ncc2cc(-c3cc(OC)cc(OC)c3)c(NC(=O)NC(C)(C)C)nc2n1`: the mitochondrial superoxide came out at 1.16 ± 0.036 (time after LPS: 1 h), 1.11 ± 0.048 (time after LPS: 2 h) and 1.12 ± 0.045 (time after LPS: 4 h).
